Laboratory results from PubChem BioAssay AID651568 (National Center for Advancing Translational Sciences (NCATS), 2012).
In all, about 1,200 compounds went through this assay and about 55 (5%) were called active. About 15% were inconclusive and are not listed. Shown is part of a subset that was picked to be rich in actives. Values without a mark were called inactive. Calls follow the shape of the dose curve; as a rule, active = well fitted inhibition curve with a large enough effect; inconclusive = small, poorly fitted or top-dose-only effect; inactive = no such curve, though single readings can be large or run the other way.

Assay: qHTS Assay to Find Inhibitors of Chronic Active B-Cell Receptor Signaling: Hit Validation in Renilla Reporter Assay; also: nearly all actives have a fitted effect of over 70% in size
Settings: TMD8 IkB-Renilla luciferase reporter, NF-kB signaling; series mostly up to 57.5 µM; activity change, negative = inhibition: at the top concentration
Description: Diffuse large B-cell lymphoma (DLBCL) is the most common category of non-Hodgkin lymphoma, with ~20,000 new cases per year in the United States. DLBCL should be regarded as a collection of different neoplasms. Microarray gene expression analysis has defined two principal types of DLBCL, named for their similarity to normal B cell stages or activation states: a germinal center B-cell (GCB) type, and an activated B-cell (ABC) type. In ABC-DLBCL, a constitutive high-level activity of the NF-kappaB family of transcription factors has been observed (1) and NF-kappaB target genes are more highly expressed in ABC primary tumors than in GCB tumors. Functional studies have shown a constitutive high-level activity of the IkappaB (inhibitor of kappa-B) kinase (IKK) complex. […] Further analysis of DLBCL primary tumors for NF-kappaB target gene expression imply that although CARD11 is required for constitutive IKK activity in all ABC-DLBCL lines, mutations in CARD11 may be the root cause of IKK activation only in lines or tumors with such mutations. In other words, CARD11 mutations may explain NF-kappaB activation in only 10% of ABC-DLBCL cases. […] This process has been termed 'chronic active BCR signaling' (CABS). The goal of this screen is to find small-molecule inhibitors of the CABS pathway found in ABC-DLBCL lines using a cell-based assay that measures IkappaBalpa stability, which has already been extensively validated in the OCI-Ly3 line (PubChem AID:445; REF: 4). […] Hits from the primary screen were tested in this orthogonal secondary assay. NIH Molecular Libraries Probe Production Network [MLPCN] NIH Chemical Genomics Center [NCGC] MLPCN Grant: R03 DA031086 PI Name: Dr. R. Eric Davis
The IkB-Photinus/Renilla reporter assay differs from the primary assay in that the reporters are constitutively expressed, and based on luciferases that are different from the click beetle luciferases and each other. These differences should help to eliminate artifactual sources of activity specific to the primary assay. This assay uses the Dual-Glo substrate from Promega; extensively validated in a 96-well format, it could be converted to a smaller-well format. All lines needed for the IkB-Photinus/Renilla assay have already been prepared and extensively validated
% is scaled to controls: 0 for no effect and ±100 for the full control effect; potency is read from the fitted curve at half-maximal effect.

| SMILES | Potency | activity change, negative = inhibition [%] |
| --- | --- | --- |
| COc1ccc(C(=O)/C=C/c2ccc(OC)c(Cn3nnc4ccccc43)c2)cc1 | 9.53 µM (active) |  |
| CC[C@]12c3[nH]c4cc(CCC(=O)N(C)C)ccc4c3CCN1C(=O)[C@@H](CC(=O)NCc1ccco1)C[C@@H]2C(=O)N1CCN(C(=O)c2ccco2)CC1 |  | 7.44 |
| C=CCOc1ccc(/C=C2\SC(N)=NC2=O)cc1OC |  | 1.12 |
| CCCC(=O)Nc1ccc2c(c1)nc(CN1CCN(C(=O)OCC)CC1)n2CC |  | -1.03 |
| CC1CCCN(c2ccc([N+](=O)[O-])cc2C(=O)c2ccccc2)C1 (configuration not stated) |  | 1.52 |
| Cc1onc(-c2ccccc2)c1C(=O)Nc1cc(C(F)(F)F)ccc1N1CCOCC1 |  | -17.3 |
| CCOc1ccccc1C(=O)N1CCN(c2cccc(Cl)c2)CC1 |  | -20.3 |
| C/C(=N\NC(=O)c1ccc(F)cc1)c1ccccn1 |  | -17.5 |
| C=CCNC(=S)N/N=C/c1cn(C)c2ccccc12 |  | 6.14 |
| S=c1nn[nH]n1C12CC3CC(CC(C3)C1)C2 |  | -6.62 |
| Cc1cc(NC(=O)CSc2nc3ccccc3c(=O)n2C2CCCC2)no1 |  | 1.51 |
| CC(C)N1C(=O)/C(=C\c2nc3ccccc3c(=O)[nH]2)c2ccccc21 | 23.9 µM (active) |  |
| CC(C)N1C(=O)/C(=C/c2nc3ccccc3c(=O)n2-c2ccccc2)c2ccccc21 | 13.5 µM (active) |  |
| CC(=O)N1CC(=O)N=C1SCC(=O)Nc1nc(C)c(-c2ccccc2)s1 |  | 11.2 |
| CC[C@@H](C)[C@H](NC(=O)CCc1c(C)c2cc3c4c(oc3c(C)c2oc1=O)CCCC4)C(=O)O |  | -26.6 |
| NC(=S)N=Nc1c(O)n(Cc2ccc(Br)cc2)c2ccccc12 |  | -29.3 |
| CCOc1ccccc1NS(=O)(=O)c1ccc(-c2cnc(C3CC3)o2)cc1 |  | -5.07 |
| O=C(c1cc([N+](=O)[O-])ccc1N1CCOCC1)N1CCN(c2ccccc2)CC1 |  | 0.66 |
| COc1cc(/C=N/NC(=O)NC2CCCCC2)ccc1O |  | 0.432 |
| COC(=O)c1cnc(Oc2ccc(NC(=O)NC(=O)c3c(OC)cccc3OC)cc2)cc1C(F)(F)F |  | -0.497 |
| N#Cc1ccc(-c2cccs2)nc1SCc1cccnc1 |  | -1.59 |
| CC(C)N=C(NS(=O)(=O)c1ccccc1)C(Cl)(Cl)Cl | 26.9 µM (active) |  |
| CNC(=S)N/N=C(\C)c1ccc2c(c1)OCCO2 |  | -1.41 |
| CCOc1ccc(S(=O)(=O)NCc2ccccn2)cc1NC(=O)c1ccccc1F |  | 5.11 |
| Oc1cccc(Nc2nc(N3CCOCC3)nc(N3CCOCC3)n2)c1 |  | -26.5 |
| O=C(Oc1c(Cl)cc(Cl)c2cccnc12)c1ccco1 | 12 µM (active) |  |

| SMILES | Potency | activity change, negative = inhibition [%] |
| --- | --- | --- |
| COc1cc(OC)c2c(-c3cccc(-c4ccc(NC(C)=O)cc4)c3)cc(=O)oc2c1 |  | -17.9 |
| O=C(NN=C(c1ccccc1)c1ccccn1)c1ccccc1 | 26.9 µM (active) |  |
| Cc1ccc(OCCN2C(=O)C(=O)c3cc(C)ccc32)cc1 |  | -29.2 |
| CC(=O)Nc1nc2ccc(-c3nc4ccccc4o3)cc2s1 |  | -15.1 |
| COc1ccc(/C=C/C(=O)Nc2cc(S(=O)(=O)N3CCOCC3)ccc2OC)cc1 |  | -11 |
| COc1ccc(-c2[nH]ncc2/C=C(\C#N)C(=O)NC2CC2)cc1 |  | -9.08 |
| COc1ccc(C(=O)n2c(-c3ccco3)nc3ccccc32)cc1 |  | 3.66 |
| COc1cccc(/C=C/C(=O)Nc2cc(S(=O)(=O)N3CCOCC3)ccc2OC)c1 |  | 1.3 |
| CC(=O)Nc1cc(N=Cc2ccc(O)cc2O)c(Cl)cc1Cl | 12 µM (active) |  |
| COc1cc(OC)cc(C(=O)NCC(=O)Nc2ccc(-c3ccccc3)cc2)c1 |  | -2.62 |
| CCc1ccc(/C=N/NC(=O)c2cc(C3CC3)nc3ccccc23)s1 |  | -10.8 |
| COc1cc(NC(=S)NC(=O)c2ccccc2F)ccc1NC(=O)c1ccco1 |  | -16.4 |
| CC1CCc2c(sc(NC(=O)CSc3nc(N)cc(=O)[nH]3)c2C(N)=O)C1 (configuration not stated) |  | -9.45 |
| CCOc1cc(/C=N\NC(N)=O)cc(Br)c1OC(C)C |  | -6.49 |
| CC1=CC(C)(C)N(S(=O)(=O)c2ccc(C)cc2)c2cc(C)ccc21 |  | -7.09 |
| CCCC(=O)OCCNc1cc(Sc2nccn2C)c2nonc2c1[N+](=O)[O-] | 3.79 µM (active) |  |
| CCN(CC)c1ccc(NC(=O)CN2CCN(CC(=O)Nc3ccccc3F)CC2)cc1 |  | -0.989 |
| COc1ccc(C(=O)N2CCc3cc(OC)c(OC)cc3C2c2ccc(OC)c(OC)c2)cc1 (configuration not stated) |  | -0.384 |
| CCOc1cc(/C=C2\CN(C)C/C(=C\c3ccc(O)c(OCC)c3)C2=O)ccc1O | 5.36 µM (active) |  |
| CCc1cc2c(SCC(=O)Nc3ccc(NC(C)=O)cc3)ncnc2s1 |  | 8.38 |
| CCOC(=O)C1=C(COC(=O)/C=C/c2ccc(O)c(OC)c2)NC(=O)NC1C (configuration not stated) |  | -15 |
| Cc1cc(Cl)n2c(nc3cc(F)c(F)cc32)c1C#N | 1.69 µM (active) |  |
| CN(C)/C=N/c1sc2c(c1C#N)CCCC2 |  | 0.366 |
| COc1ccc(/C=N/NC(=O)CCn2cnc(-c3ccccc3)c2-c2ccccc2)cc1 | 26.9 µM (active) |  |
| COc1ccc(NC(=O)Cn2nnc(-c3ccccc3NS(=O)(=O)c3ccc(OC)cc3)n2)cc1 |  | 15.7 |
| CC(C)n1c(SCC(=O)Nc2ccccc2)nc2c1c(=O)n(C)c(=O)n2C |  | -2.3 |
